Experimental data published in the supplement of paper PMC10338343.
± gives the standard deviation. Over roughly 8,200 sequences, “pre-steady-state target cleavage rate” has its median near 0.024; the highest 2% begin near 1.3. The sample holds the highest values, similar sequences and a random draw of the others, so the mix is not that of the screen.

Test system: MIWI (PIWIL1) piRISC loaded with L1MC piRNA (30 nt)
Assay: pre-steady-state target cleavage rate (min^-1); MIWI and MILI are mouse PIWI proteins and EfPiwi is from a freshwater sponge; tags in brackets are library labels; higher = faster piRNA-guided slicing of the target
Settings: guide: L1MC piRNA 5'p-UAACUAAAUACUAUGCAAGCUGUAGGUCCU
Method in brief: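 In Cleave-'n-Seq, a transcribed, DNA-blocked target RNA library (0.1 nM) was combined with 1 nM active affinity-purified piRISC bearing one synthetic guide, with or without 500 nM GTSF1 partner protein. Reactions ran in HEPES–potassium acetate buffer at 33 °C for 0–8 or 0–960 min. Uncleaved targets were sequenced and normalised to depth and to weakly complementary targets, three trials were pooled, and k3 was capped at 0.0001 min^-1. The pre-steady-state cleavage rate was obtained by fitting a burst-and-steady-state model.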

[1] = auxiliary factor: 500 nM mouse GTSF1
[2] = auxiliary factor: none (no GTSF1)

Sequence	pre-steady-state target cleavage rate [1]	pre-steady-state target cleavage rate [2]
AGGACCUUGUGCUUGCAUAGUAUUUAGUUA	0.869 ± 0.046	0.0654 ± 0.012
UCGACCAACAGCUUGCAUAGUAUUUAGAUA	0.54 ± 0.029	0.0297 ± 0.0066
UCGACCUACAGCAUGCUUAGUAUUUAGUUA	0.915 ± 0.057	0.0113 ± 0.0023
UCCAGGAACAGCUUGCAUAGUAUUUAGUAA	0.57 ± 0.047	0.0391 ± 0.0081
UGGACCUACAGCUUGCAUAGAAUUUACAAA	0.29 ± 0.062	–
UCCUGGAUCAGCUUGCAUAGUAUUUAGUA	0.838 ± 0.043	0.0119 ± 0.0038
UCCUCCUACAGCAUGCAUAGUAUUUAGUUA	1.2 ± 0.051	0.0219 ± 0.0048
UCCUCCUCACAGCUUGCAUAGUAUUUAGUUA	1.49 ± 0.064	0.0662 ± 0.014
UGGACCUACAACUUGCAUAGUAUUUAGUUA	1.5 ± 0.062	0.08 ± 0.013
AGGACCUACAGCUUGGAUAGUAUUUACUUA	0.478 ± 0.054	0.0287 ± 0.0043
UGGACCUACAGCUUGCUUAGUAUAUAGUUA	0.842 ± 0.063	0.0175 ± 0.0052
AGGACCUACAUCUUGCAUAGUAUUUAGUUA	1.39 ± 0.036	0.0767 ± 0.012
AGGACCUACAGGUUGCAAAGUAUUUAGUUA	1.21 ± 0.045	0.0226 ± 0.0041
ACGGACCUACAGCUUGCAUAGUAUUUAGUUA	1.24 ± 0.072	0.0796 ± 0.016
UCGAGCUACAGCUUGCUUAGUAUUUAGUUA	1.19 ± 0.053	0.0376 ± 0.0079
AGGACCACAGCUUGCAUAGUAUUUAGUUA	1.29 ± 0.066	0.0967 ± 0.019
UGGAACUACAGCUUGCAUAGUAUUUAGUUA	1.09 ± 0.041	0.0698 ± 0.011
AGGUCCUACAGCUUGCAUAGUAUUUAGAAA	0.285 ± 0.045	0.0132 ± 0.0048
UCCACCUACAGCUUGCAUAGAAUUUAGAUA	0.247 ± 0.037	0.00935 ± 0.0029

Sequence	pre-steady-state target cleavage rate [1]	pre-steady-state target cleavage rate [2]
UCCUGCUUCAGCUUGCAUAGUAUUUAGUUA	1.19 ± 0.051	0.0684 ± 0.012
AGGUCCAACAGCUUGCAUAGUAUUUAGUUA	1.5 ± 0.04	0.0907 ± 0.014
UCCUGGAACAGCUUGCAUAAGUAUUUAGUUA	0.00489 ± 0.0033	–
UCGACCUUCAGCUUCCAUAGUAUUUAGUUA	0.0473 ± 0.011	0.00293 ± 0.0014
UCCUGGAACAGCUUGCAUACAAUUUAGUAA	0.0102 ± 0.0056	–
UCCUGGAUGAGCUUGCAUAGUAUUUAGUAUA	0.702 ± 0.054	0.0165 ± 0.0055
UCGACACUACAGCUUGCAUAGUAUUUAGUUA	0.961 ± 0.061	0.0557 ± 0.0088
AGGAGCUACAGCUUGCAUAGUAUUUAGUUA	1.42 ± 0.055	0.0984 ± 0.016
UCGACCUAUCAGCUUGCAUAGUAUUUAGUUA	1.61 ± 0.06	0.0851 ± 0.018
UCCUGCUACAGCUUGCAUUGAAUUUAGUUA	0.168 ± 0.012	0.00991 ± 0.0044
UGGACCUACAGCUUGCAUAGUAUAUAGUAA	0.356 ± 0.038	0.012 ± 0.0037
UCCUCCUACAGCUUGCAUUGUAUUUACUUA	0.388 ± 0.031	0.0162 ± 0.0032
UCCUGCUACAGCUUGCAUUGUUUUUAGUUA	0.0845 ± 0.0095	0.00988 ± 0.0021
UCCUCCUACAGCUGUGCAUAGUAUUUAGUUA	1.18 ± 0.064	0.0204 ± 0.0047
AGGACCUACAGCUAUGCAUAGUAUUUAGUUA	0.962 ± 0.052	0.0545 ± 0.011
UGGACCUACUGCUUGCAUUGUAUUUAGUUA	0.868 ± 0.041	0.0358 ± 0.009
UCGACCUACAGCUUGCUAGUAUUUAGUUA	0.219 ± 0.061	–
UCCUGGAUGAGCUUGCAUAGUAUUUAGUGA	0.703 ± 0.047	0.0519 ± 0.0094
UCCUGGAACAGCUUGCAUAGUAUCUUAGUUA	0.777 ± 0.046	0.0258 ± 0.0072
